Data published in PubChem BioAssay (Tox21).
Inconclusive results are not listed. Where a call stands in place of a potency, no number is given. Some structures have more than one record in an assay (separate samples or runs), and their calls can disagree. Active and inactive are the calls of the source. The call rests on the fitted dose curve; in most records, active means well fitted cell-killing curve with a large enough effect in the repeat runs; inconclusive means weak or mixed curves, or effect the other way; inactive means flat fitted curve, though single readings scatter.
Potency means the concentration at half of the fitted maximal effect.

Assay: qHTS RealTime-Glo MT Cell Viability Assay in HepG2 cells - 0 hour (AID 1224889); further: nearly all actives have a fitted effect of over 50% in size
Settings: RealTime-Glo luminescence; series mostly up to 76.8 µM
Source text: U.S. Tox21 Program National Center for Advancing Translational Sciences [NCATS] NIH Chemical Genomics Center [NCGC] U.S. Environmental Protection Agency [EPA] National Institutes of Environmental Health Sciences [NIEHS] National Toxicology Program [NTP] U.S. Food and Drug Administration [FDA] Tox21 Assay Overview: Measure of cell viability is critical in the cell-base assay. Analysis of cell viability is necessary for the characterization of cell responses to cytotoxic drugs and environmental stress. A RealTime-Glo MT Cell Viability Assay to monitor cell viability in real time of continues cell culture during 40 hours of compound treatment was used to screen Tox21 10K library compounds in HepG2 cells. The RealTime-Glo MT Cell Viability Assay is a nonlytic, homogeneous, bioluminescent method to measure cell viability in real time using a simple, plate-based method. The assay involves adding NanoLuc luciferase and a cell-permeant prosubstrate to cells in culture. Viable cells reduce the proprietary prosubstrate to generate a substrate for NanoLuc luciferase. This substrate diffuses from cells into the surrounding culture medium, where it is rapidly used by the NanoLuc Enzyme to produce a luminescent signal. The signal correlates with the number of viable cells, making the assay well suited for cytotoxicity studies.
Tox21 Assay Protocol Summary: The mixture of HepG2 cell suspension and reagents were dispensed at 600cells/6 ul/well in 1536-well tissue culture treated black solid bottom plates using a Multidrop dispenser. After the assay plates were incubated at a 37 C/5% CO2 incubator for 5 hours, 23 nL of compounds dissolved in DMSO, positive and negative controls was transferred to the assay plate by a pintool work station. The plates were incubated at 37 C for 40 hours. The luminescence intensity were measured at 0h, 8h, 16h, 24h, 32h and 40h time points using ViewLux plate reader during compound treatment.
In the case of `Nc1c(Cl)cc([N+](=O)[O-])cc1Cl`, the Potency is reported as “inactive”.
With `O=P(O)(O)CCCl` the Potency was “inactive”.
For `Nc1cccnc1`, the Potency was “inactive”.
In the case of `CCCCCCCCCCCOC(=O)c1ccccc1C(=O)OCCCCCCCCCCC`, the Potency is reported as “inactive”.
In the case of `Nc1ccc(-c2ccccc2)cc1`, the Potency is reported as “inactive”.
With `CCN(CC)C(=O)SCc1ccc(Cl)cc1` the Potency was “inactive”.
For `Cc1cc(C)cc(C)c1`, the Potency was “inactive”.
With `CCCCN(CCCC)N=O` the Potency was “inactive”.
For `Oc1cc(Cl)ccc1Cl`, the Potency was “inactive”.
In the case of `C[C@]12CCC(=O)C(O)=C1CC[C@@H]1[C@@H]2CC[C@]2(C)C(=O)CC[C@@H]12`, the Potency is reported as 21.9 µM (active) and inactive.
With `Oc1cc(Cl)c(Cl)cc1Cl` the Potency was “inactive”.
In the case of `C=C(C)[C@H]1Cc2c(ccc3c2O[C@@H]2COc4cc(OC)c(OC)cc4[C@@H]2C3=O)O1`, the Potency is reported as “inactive”.
For `NCc1cccnc1`, the Potency was “inactive”.
In the case of `COc1ccc(C=O)cc1`, the Potency is reported as “inactive”.
With `CCOc1cc(Oc2ccc(C(F)(F)F)cc2Cl)ccc1[N+](=O)[O-]` the Potency was “inactive”.
For `Nc1ccc(Cl)cc1N`, the Potency was “inactive”.
For `NNC(N)=S`, the Potency was “inactive”.
For `C#CCOS(=O)OC1CCCCC1Oc1ccc(C(C)(C)C)cc1` (stereo not given), the Potency was “inactive”.
With `CCOC(=S)S` the Potency was “inactive”.
For `CCC(CC)Nc1c([N+](=O)[O-])cc(C)c(C)c1[N+](=O)[O-]`, the Potency was “inactive”.
In the case of `O=[N+]([O-])c1cccc2ccccc12`, the Potency is reported as “inactive”.
With `N#Cc1cc(Br)c(O)c(Br)c1` the Potency was “inactive”.
In the case of `c1nc[nH]n1`, the Potency is reported as “inactive”.
With `COC(=O)c1sccc1S(=O)(=O)NC(=O)Nc1nc(C)nc(OC)n1` the Potency was “inactive”.
With `CC(C)N(C(=O)SCC(Cl)=C(Cl)Cl)C(C)C` the Potency was “inactive”.
With `CCCCOCCOP(=O)(OCCOCCCC)OCCOCCCC` the Potency was “inactive”.
For `Oc1c(Cl)c(Cl)c(Cl)c(Cl)c1Cl`, the Potency was “inactive”.
With `c1cc(OCC2CO2)ccc1Cc1ccc(OCC2CO2)cc1` (stereo not given) the Potency was “inactive”.
With `CN(C)c1ccc(C(=O)c2ccc(N(C)C)cc2)cc1` the Potency was “inactive”.
For `O=P(Oc1ccccc1)(Oc1ccccc1)Oc1ccccc1`, the Potency was “inactive”.
For `Cc1ccccc1[N+](=O)[O-]`, the Potency was “inactive”.
With `CC(C)=CC1C(C(=O)OCc2coc(Cc3ccccc3)c2)C1(C)C` (stereo not given) the Potency was “inactive”.
For `N[C@@H](Cc1ccc(N(CCCl)CCCl)cc1)C(=O)O`, the Potency was “inactive”.
With `CCC(=O)O[C@H]1CC[C@H]2[C@@H]3CCC4=CC(=O)CC[C@]4(C)[C@H]3CC[C@]12C` the Potency was 7.76 µM (active).
For `C=CCN(CC=C)C(=O)C(Cl)Cl`, the Potency was “inactive”.
In the case of `Nc1ccc(Cl)c(Cl)c1`, the Potency is reported as “inactive”.
For `Cc1cccc(N)c1N`, the Potency was “inactive”.
With `c1ccc(-c2cccc(-c3ccccc3)c2)cc1` the Potency was “inactive”.
With `COP(=S)(OC)Oc1cc(Cl)c(Cl)cc1Cl` the Potency was “inactive”.
With `CCc1cccc(CC)c1N(COC)C(=O)CCl` the Potency was “inactive”.
